# Hits are enriched below; roughly 1.8% of the tested compounds scored in any of these assays.
# ABCB6 inh MLPCN: inhibitors of human ABC transporter ABCB6 | fluorescence ratio to DMSO, % at 10 µM | Q9NP58 | 360,000 tested, 0.19% active | K562-ABCB6 porphyrin accumulation, flow cytometry, 1 h; active compounds read low;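 active = fluorescence ratio to DMSO below 75%, the collection mean minus 3 SD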;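 note: signal is porphyrin accumulated inside mitochondria; lower ratio means ABCB6 inhibition with less porphyrin fluorescence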
# ARNT TACC3 PPI: disruptors of human ARNT/TACC3 interaction; AlphaScreen His-ARNT PAS-B/GST-TACC3 binding, luminescence; TACC3 fragment carries E629A point mutation; Q9Y6A5; inhibition, % at 9.99 µM; 390,000 tested, 0.66% active; AID 623870;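 active = mean inhibition of replicates at least 50% and at least half of replicates each reaching 50%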
# INS-1E GSIS act: GLuc luminescence reporter in INS-1E cells, primary screen for activators of glucose-dependent secretion of insulin; AID 743287; 370,000 tested, 0.61% active; activation, % at 16.6 µM; INS-1E GLuc reporter insulin secretion, 2-3 h;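 active = lowest replicate activation of at least 40%, so every replicate reaches that level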
# NRP1-CendR mod: modulators of CendR peptide binding to human neuropilin-1; FAM-RPARPAR peptide binding to NRP-1, fluorescence polarization; inhibition, % at 25 µM; 360,000 tested, 0.85% active; AID 602438;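 active = inhibition or corrected inhibition above about 18%, plus a signal ratio from 0.5 to 1.5, limit read from the data, passing the limit was not always enough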
# Target sequence (O14786 whole entry, looked up): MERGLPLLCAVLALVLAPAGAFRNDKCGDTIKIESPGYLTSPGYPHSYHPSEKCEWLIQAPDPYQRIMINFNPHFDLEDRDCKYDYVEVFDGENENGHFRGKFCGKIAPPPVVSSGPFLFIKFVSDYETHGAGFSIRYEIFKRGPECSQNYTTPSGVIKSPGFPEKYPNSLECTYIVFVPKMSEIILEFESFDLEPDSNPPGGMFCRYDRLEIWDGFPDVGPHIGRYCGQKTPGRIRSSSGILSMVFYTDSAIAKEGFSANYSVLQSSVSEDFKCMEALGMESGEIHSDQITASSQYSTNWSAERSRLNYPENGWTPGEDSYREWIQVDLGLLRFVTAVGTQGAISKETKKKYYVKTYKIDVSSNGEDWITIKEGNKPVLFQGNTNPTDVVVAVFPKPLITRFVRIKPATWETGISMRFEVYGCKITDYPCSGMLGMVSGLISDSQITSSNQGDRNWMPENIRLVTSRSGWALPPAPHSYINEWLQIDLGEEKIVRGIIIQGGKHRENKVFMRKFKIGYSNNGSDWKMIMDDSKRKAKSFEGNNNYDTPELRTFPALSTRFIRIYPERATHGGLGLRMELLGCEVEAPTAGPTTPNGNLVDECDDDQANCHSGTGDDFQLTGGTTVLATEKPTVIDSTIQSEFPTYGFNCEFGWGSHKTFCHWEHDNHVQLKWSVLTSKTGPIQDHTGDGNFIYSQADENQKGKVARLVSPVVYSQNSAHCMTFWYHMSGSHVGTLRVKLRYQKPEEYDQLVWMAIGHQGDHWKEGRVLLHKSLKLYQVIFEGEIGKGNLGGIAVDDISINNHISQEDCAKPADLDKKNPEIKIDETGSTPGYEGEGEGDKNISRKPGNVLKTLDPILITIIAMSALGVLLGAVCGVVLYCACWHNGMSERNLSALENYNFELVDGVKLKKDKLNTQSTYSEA
# iPSC survival up: hiPSC single-cell survival enhancement | ATPlite luminescence; 100% = ROCK inhibitor wells, 0% = DMSO | survival enhancement, % at 20 µM | 360,000 tested, 0.044% active | AID 602274; in the data active = survival enhancement above about 18%;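 note: cells exposed to compounds for 16 hours before the ATP read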
# A number is an active result; 0 = inactive; - = no result given; + = active, no number; ! = not active in a repeat.
SMILES,ABCB6 inh MLPCN,ARNT TACC3 PPI,INS-1E GSIS act,NRP1-CendR mod,iPSC survival up
C[C@H]1CCCCO[C@H](CN(C)S(=O)(=O)c2cccs2)[C@@H](C)CN([C@@H](C)CO)C(=O)c2cc(NS(=O)(=O)c3ccccc3)ccc2O1,-,0,0,-,-
Nc1ccc(C(=O)OCc2csc(-c3ccccc3)n2)cc1[N+](=O)[O-],0,-,46,0,0
COc1ccc2[nH]c(=O)c(CN(CCc3ccccc3)C(C)=O)cc2c1,0,0,0,0,0
C[C@H](CO)N1C[C@H](C)[C@H](CN(C)S(=O)(=O)c2ccc(F)cc2)Oc2ccc(NC(=O)Nc3ccccc3)cc2C1=O,-,0,0,-,-
CC(C)C#Cc1ccc2c(c1)O[C@H](CN(C)C(=O)C1CCC1)[C@@H](C)CN([C@@H](C)CO)S2(=O)=O,-,-,0,-,-
CCCc1cc(=O)[nH]c2nnc(SCC(=O)N3CC(C)OC(C)C3)n12 (stereo not given),0,0,55.0,0,0
Clc1ccc(SCc2csc(N3CCOCC3)n2)cc1,0,0,0,0,0
CCOc1cc(C(=O)N(C)CC(=O)Nc2cccc3ccccc23)ccc1OC,0,-,57,0,0
C[C@@H]1CCCCO[C@H](CN(C)Cc2ccc(C(=O)O)cc2)[C@H](C)CN([C@@H](C)CO)C(=O)c2cc(NS(=O)(=O)c3cn(C)cn3)ccc2O1,-,0,0,-,-
CCCCC#Cc1ccccc1COC[B-](F)(F)F,-,-,73,-,-
O=C(NCc1cccnc1)c1cc(-c2ccccc2)on1,0,0,0,0,0
CN(Cc1ccccc1)C(=O)c1nc[nH]c1C(=O)N1CCN(c2ccccc2)CC1,0,0,0,0,0
C[C@H](NC(=O)C[C@H]1C[C@@H]2c3cc(NC(=O)C4CCOCC4)ccc3O[C@@H]2[C@@H](CO)O1)c1ccccc1,-,0,0,-,-
COCCNC(=O)/C(C#N)=C/c1cc(C)n(-c2ccc(C)cc2)c1C,0,0,0,27,0
C[C@@H]1CCCCO[C@@H](CN(C)S(=O)(=O)c2cccs2)[C@H](C)CN([C@H](C)CO)C(=O)c2cc(NC(=O)Nc3cccc4ccccc34)ccc2O1,-,0,0,-,-
COc1ccc(S(=O)(=O)Nc2ccc3c(c2)CC(=O)N([C@@H](C)CO)C[C@H](C)[C@@H](CN(C)C(=O)Nc2ccc4c(c2)OCO4)O3)cc1,-,0,0,-,-
CC1CC(C)CN(CCCNC(=O)CN2C(=O)CSc3ccc(S(=O)(=O)N4CCOCC4)cc32)C1 (stereo not given),0,0,0,19,0
CCOC(=O)[C@H]1[C@H]2COc3ccc(OC)cc3[C@@H]2N2C(=O)CN(Cc3ccco3)C(=O)[C@@]12C,0,0,0,22.0,0
CC(=O)Oc1ccc2c(c1)C(=O)CCCCCC(=O)O2,0,-,0,0,0
COCC(=O)Nc1ccc2c(c1)C(=O)N(C)C[C@H](OC)[C@@H](C)CN(Cc1ccccc1)[C@@H](C)CO2,-,0,0,-,-
COc1cc2c(cc1OC)/C(=C/c1ccc(Cl)cc1)C(=O)OC2,0,0,62,0,0
O=C(NNc1ncnc2c1cnn2-c1ccc(F)cc1)c1ccco1,0,0,0,29,0
Cc1cccc(NCC(=O)NNC(=S)Nc2ccccc2)c1,0,47,0,0,0
O=C(COC(=O)Cn1cnc2ccccc21)Nc1ccc(Br)cc1,0,-,-,32,0
CCCCCC(=O)NNC(=S)NC(C)=O,0,71,0,0,0
SMILES,ABCB6 inh MLPCN,ARNT TACC3 PPI,INS-1E GSIS act,NRP1-CendR mod,iPSC survival up
CCOC(=O)C(C(=O)OCC)C(Nc1ccccc1)c1ccccc1 (stereo not given),0,0,0,0,0
COCC(=O)N(C)C[C@H]1Oc2cc(C#Cc3cccnc3)ccc2S(=O)(=O)N([C@H](C)CO)C[C@H]1C,0,+!,0,0,0
C[C@H]1CN([C@@H](C)CO)C(=O)c2cc(NC(=O)Nc3ccc(F)cc3)ccc2O[C@H]1CN(C)S(=O)(=O)c1cn(C)cn1,-,-,0,-,-
O=C(C[C@H]1C[C@@H]2c3cc(NC(=O)Cc4ccncc4)ccc3O[C@@H]2[C@H](CO)O1)NCCN1CCCCC1,-,0,0,-,-
CCOC(=O)N1CCN(C(=O)C2CCN(C(=O)c3ccccc3C)CC2)CC1,0,0,106,0,0
C[C@@H]1CN([C@@H](C)CO)C(=O)c2cc(NS(=O)(=O)c3ccc(Cl)cc3)ccc2O[C@@H]1CN(C)S(C)(=O)=O,-,-,0,-,-
CC1(C(=O)NCC2CC2)Cc2c(-c3cccc(C(F)(F)F)c3)ccnc2O1 (stereo not given),0,-,0,35,0
COc1ccc(S(=O)(=O)N2CCc3ccccc3C2)cc1OC,0,0,63,0,0
CCOC(=O)N1CCN(C(=O)C2CCN(S(=O)(=O)c3ccc(OCC)cc3)CC2)CC1,0,-,0,26,0
O=C(Cc1ccccc1)Nc1cccc(N2C(=O)C=CC2=O)c1,0,0,59,0,0
Cn1nc(C(C)(C)C)cc1N1C(=O)CCC1(C)C(=O)Nc1ccc2ccccc2c1 (stereo not given),0,-,0,24,0
COC(=O)CN1C(=O)C(O)(CC(=O)c2ccc(C)o2)c2ccccc21 (stereo not given),0,0,-,32,0
Cc1csc(NC(=O)Nc2ccc(Cl)cc2)n1,0,0,-,26,0
CCCCCN(C(=O)CCC(=O)OCc1ccccc1C)c1c(N)n(CCCC)c(=O)[nH]c1=O,0,-,0,0,0
O=C(C[C@@H]1CC[C@H](NC(=O)Nc2cc(F)ccc2F)[C@H](CO)O1)Nc1ccc(-c2ccccc2)cc1,-,-,0,-,-
Cc1cc(NC(=O)COC(=O)C2CCN(S(=O)(=O)c3ccccc3)CC2)c([N+](=O)[O-])cc1C,0,0,0,23,0
COc1ccc(-c2csc(NC(CO)c3nc4ccccc4n3CCCO)n2)cc1 (stereo not given),0,0,0,26.1,0
CO[C@H]1CN(C)C(=O)c2cc(NC(=O)c3ccno3)ccc2OC[C@H](C)NC[C@@H]1C,-,0,0,-,-
CCCn1nc(C(=O)NC2CC2)c2ccccc2c1=O,0,-,52,0,0
Fc1cccc(CCN2CCNC[C@@H]2c2ccccc2)c1,0,0,0,0,0
C1=C(c2ccc(-c3ccccc3)cc2)Nc2ncnn2C1c1ccco1 (stereo not given),0,0,-,0,0
CO[C@@H]1CN(C)C(=O)c2cc(NC(=O)c3ccccc3)ccc2OC[C@H](C)N(CC2CC2)C[C@H]1C,-,0,0,-,-
Cc1cccc(N(Cc2ccccc2)C(=O)CCl)c1,0,0,97.2,0,0
C[C@H](CO)N1C[C@H](C)[C@@H](CN(C)S(=O)(=O)c2cccs2)Oc2c(NS(=O)(=O)c3cccs3)cccc2C1=O,-,-,0,-,-
Cc1cc(=O)[nH]c(NN=Cc2c(Cl)cccc2Cl)n1,0,0,-,0,0
CCOC(=O)[C@H]1[C@H]2COc3cc(OC)ccc3[C@@H]2N2C(=O)CN(Cc3ccco3)C(=O)[C@@]12C,0,-,0,0,0
